Laboratory results reported in PubChem BioAssay (NCI).
Compounds without any hit were thinned out: in the full panel of roughly 83,000, 20% have a hit.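 Assay: single dose, 48 h. Readout: percent growth (0 = no net growth; negative = cell death). Active: <10.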 Unmarked numbers belong to inactive results. The source made the active and inactive calls.

System: NCI-H522 lung
Assay: NCI-60 one-dose screen, 48 h (100 = growth as untreated, 0 = no growth, -100 = all killed)
Settings: 10 µM

SMILES | growth
Oc1[nH]c2ccc(Cl)cc2c1/C=c1/ccc2c(c1)N=C(c1cc(F)cc(F)c1)N=2 | 33.7%
COc1ccc2c(c1)C(=O)c1c-2c(=O)n(CCCN(C)C)c2cc(OC)c(OC)cc12 | 56.5%
CCCCCCCCCCCCCCCCN(C(C)c1ccccc1)S(=O)(=O)c1ccc(OC)c(N)c1 (stereo not drawn) | 90.5%
COc1ccc2c(c1)C(=O)c1c-2c(OCCN(C)C)nc2ccccc12 | 21.2%
CO/N=C(/C(=O)NC1C(=O)N2C(C(=O)O)=C(COC(N)=O)CSC12)c1ccco1 (stereo not drawn) | 99.4%
CC/C(=C(/c1ccc(OCCN(C)C)cc1)c1ccc(OC(=O)CCC(=O)c2c(C)[nH]c(/C=C3\N=C(c4ccc[nH]4)C=C3OC)c2C)cc1)c1ccccc1 | -0.572% (active)
COc1ccc2c(c1)O/C(=C\c1ncc([N+](=O)[O-])n1C)C2=O | -48.8% (active)
COc1ccc(/C=C2/CN(C(=O)c3ccccc3F)C/C(=C\c3ccc(OC)cc3)C2=O)cc1 | 38.3%
O=C(Nc1cccc(-n2cc(-c3ccncc3)c(-c3cc(O)cc(Cl)c3)n2)c1)c1ccc(N2CCOCC2)c(C(F)(F)F)c1 | 18.8%
COc1ccc(/C=C2/CN(CCC#N)C/C(=C\c3ccc(OC)cc3)C2=O)cc1 | -28% (active)
Nc1ncn([C@@H]2O[C@H](CO)[C@@H](O)[C@H]2O)c(=O)n1 | 4.49% (active)
COc1cccc(C(=O)Nc2ccc(CN3CCc4nc5cc(OC)c(OC)cc5cc43)cc2)c1 | 42.7%
CC(C)=CCc1cc(O)cc2c1OC(C=C(C)C)C1=C2C(=O)C2=C(C1=O)S(=O)(=O)CCN2 (stereo not drawn) | 7.19% (active)
N=C(N)c1ccc(-c2ccc(-c3ccccc3)o2)nc1 | 93.8%
COc1ccc2nc3cc(Cl)ccc3c(NCCNCC(C)O)c2c1 (stereo not drawn) | -56.5% (active)
N#CCCN1C/C(=C/c2ccc(Br)cc2)C(=O)/C(=C/c2ccc(Br)cc2)C1 | -68.4% (active)
O=C(Nc1ccncc1)C(=O)c1cn(S(=O)(=O)c2cccc3ccccc23)c2ccccc12 | 48%
CCn1cc(C(=O)O)c(=O)c2cnc(N3CCCC3)nc21 | 101%
Cc1ccc(NC(=O)Nc2c(Cl)cccc2Cl)cn1 | -10.6% (active)
Cc1ccc(NC(=O)CSc2nc3ccccc3c(=O)n2CCc2ccccc2)c(C(=O)O)c1 | 90.1%

SMILES | growth
O=C(Nc1ccccc1)Nc1cccc(-n2cc(-c3ccncc3)c(-c3ccc(O)c(Cl)c3)n2)c1 | 51.4%
COc1ccc(-c2nc(-c3nc4ccc(OC)cc4[nH]3)cc3c2[nH]c2ccccc23)cc1 | 45.2%
COc1ccc(-c2nc(-c3nc4cc(Cl)c(Cl)cc4[nH]3)c3ccccn23)cc1 | 55.9%
COc1ccc(/C=C2/CN(C(=O)c3ccc(C)cc3)C/C(=C\c3ccc(OC)cc3)C2=O)cc1 | 69.1%
COc1cc(-c2cc(/C=C/C(=O)c3ccc(F)c(F)c3)[nH]n2)cc(OC)c1OC | 47.4%
COc1ccc(/C(=C2\O[C@@H]([C@H]3COC(C)(C)O3)[C@H]3OC(C)(C)O[C@@H]23)c2cc(OC)c(OC)c(OC)c2)cc1O | 43.4%
CS(=O)(=O)Nc1ccc(Nc2c3ccccc3nc3cc([N+](=O)[O-])ccc23)cc1 | -51.5% (active)
CCN(CC)CCC(=O)Nc1cccc2c1C(=O)c1c(c(O)c3ccccc3c1O)C2=O | 46.4%
COc1ccc(-c2nsc3c2NC(=O)CC3c2ccc(F)cc2)cc1 (stereo not drawn) | 3.06% (active)
N=c1c2c(-c3ccccc3)c(-c3ccccc3)n(Cc3ccccc3)c2ncn1CCCO | 27.8%
CC(C)(C#N)Nc1ccccc1 | 94.1%
Cc1cc(O)c(C(C)(C)C)cc1Sc1cc(C(C)(C)C)c(O)cc1C | 48.3%
CC/C(=C(/c1ccc(OCCN(C)C)cc1)c1ccc(OC(=O)CCCCC(=O)c2c(C)[nH]c(/C=C3\N=C(c4ccc[nH]4)C=C3OC)c2C)cc1)c1ccccc1 | 4.55% (active)
C[N+](C)(C)c1ncnc2nc[nH]c12 | 97.1%
Cc1cc(N(CCCNc2ccnc3cc(Cl)ccc23)Cc2cccs2)nc(Cl)n1 | 35.6%
N#CCCN(NC(=O)OCc1ccccc1)C(=O)OCc1ccccc1 | 120%
CSc1nn(-c2ccccc2)c2ncnc(Oc3ccccc3)c12 | 72.6%
CCCCOc1ccc(NC(=O)Nc2nnc(C)s2)cc1 | -36.8% (active)
O=C1OCC2=C1C(c1cccc(Br)c1)c1cc3c(cc1N2CCO)CCC3 (stereo not drawn) | -31.4% (active)

System: A549/ATCC NSCLC
Assay: as above
Settings: 10 µM

SMILES | growth
Oc1[nH]c2ccc(Cl)cc2c1/C=c1/ccc2c(c1)N=C(c1cc(F)cc(F)c1)N=2 | 57.4%
COc1ccc2c(c1)C(=O)c1c-2c(=O)n(CCCN(C)C)c2cc(OC)c(OC)cc12 | 56.3%
CCCCCCCCCCCCCCCCN(C(C)c1ccccc1)S(=O)(=O)c1ccc(OC)c(N)c1 (stereo not drawn) | 107%
COc1ccc2c(c1)C(=O)c1c-2c(OCCN(C)C)nc2ccccc12 | 14%
CO/N=C(/C(=O)NC1C(=O)N2C(C(=O)O)=C(COC(N)=O)CSC12)c1ccco1 (stereo not drawn) | 101%
CC/C(=C(/c1ccc(OCCN(C)C)cc1)c1ccc(OC(=O)CCC(=O)c2c(C)[nH]c(/C=C3\N=C(c4ccc[nH]4)C=C3OC)c2C)cc1)c1ccccc1 | 11%
COc1ccc2c(c1)O/C(=C\c1ncc([N+](=O)[O-])n1C)C2=O | -23.9% (active)
COc1ccc(/C=C2/CN(C(=O)c3ccccc3F)C/C(=C\c3ccc(OC)cc3)C2=O)cc1 | 63.2%
O=C(Nc1cccc(-n2cc(-c3ccncc3)c(-c3cc(O)cc(Cl)c3)n2)c1)c1ccc(N2CCOCC2)c(C(F)(F)F)c1 | 9.62% (active)
COc1ccc(/C=C2/CN(CCC#N)C/C(=C\c3ccc(OC)cc3)C2=O)cc1 | -4.55% (active)
Nc1ncn([C@@H]2O[C@H](CO)[C@@H](O)[C@H]2O)c(=O)n1 | 16.5%
COc1cccc(C(=O)Nc2ccc(CN3CCc4nc5cc(OC)c(OC)cc5cc43)cc2)c1 | 36.5%
CC(C)=CCc1cc(O)cc2c1OC(C=C(C)C)C1=C2C(=O)C2=C(C1=O)S(=O)(=O)CCN2 (stereo not drawn) | 70.1%
N=C(N)c1ccc(-c2ccc(-c3ccccc3)o2)nc1 | 77.8%
COc1ccc2nc3cc(Cl)ccc3c(NCCNCC(C)O)c2c1 (stereo not drawn) | -3.68% (active)
N#CCCN1C/C(=C/c2ccc(Br)cc2)C(=O)/C(=C/c2ccc(Br)cc2)C1 | -37.6% (active)
O=C(Nc1ccncc1)C(=O)c1cn(S(=O)(=O)c2cccc3ccccc23)c2ccccc12 | 77.8%
CCn1cc(C(=O)O)c(=O)c2cnc(N3CCCC3)nc21 | 96.1%
Cc1ccc(NC(=O)Nc2c(Cl)cccc2Cl)cn1 | 57.3%
Cc1ccc(NC(=O)CSc2nc3ccccc3c(=O)n2CCc2ccccc2)c(C(=O)O)c1 | 98%

SMILES | growth
O=C(Nc1ccccc1)Nc1cccc(-n2cc(-c3ccncc3)c(-c3ccc(O)c(Cl)c3)n2)c1 | 35.5%
COc1ccc(-c2nc(-c3nc4ccc(OC)cc4[nH]3)cc3c2[nH]c2ccccc23)cc1 | 12.9%
COc1ccc(-c2nc(-c3nc4cc(Cl)c(Cl)cc4[nH]3)c3ccccn23)cc1 | 16.8%
COc1ccc(/C=C2/CN(C(=O)c3ccc(C)cc3)C/C(=C\c3ccc(OC)cc3)C2=O)cc1 | 87.9%
COc1cc(-c2cc(/C=C/C(=O)c3ccc(F)c(F)c3)[nH]n2)cc(OC)c1OC | 36.4%
COc1ccc(/C(=C2\O[C@@H]([C@H]3COC(C)(C)O3)[C@H]3OC(C)(C)O[C@@H]23)c2cc(OC)c(OC)c(OC)c2)cc1O | 84.2%
CS(=O)(=O)Nc1ccc(Nc2c3ccccc3nc3cc([N+](=O)[O-])ccc23)cc1 | 16.5%
CCN(CC)CCC(=O)Nc1cccc2c1C(=O)c1c(c(O)c3ccccc3c1O)C2=O | 33.7%
COc1ccc(-c2nsc3c2NC(=O)CC3c2ccc(F)cc2)cc1 (stereo not drawn) | 27.2%
N=c1c2c(-c3ccccc3)c(-c3ccccc3)n(Cc3ccccc3)c2ncn1CCCO | 17.3%
CC(C)(C#N)Nc1ccccc1 | 96.9%
Cc1cc(O)c(C(C)(C)C)cc1Sc1cc(C(C)(C)C)c(O)cc1C | 35.2%
CC/C(=C(/c1ccc(OCCN(C)C)cc1)c1ccc(OC(=O)CCCCC(=O)c2c(C)[nH]c(/C=C3\N=C(c4ccc[nH]4)C=C3OC)c2C)cc1)c1ccccc1 | 52.4%
C[N+](C)(C)c1ncnc2nc[nH]c12 | 108%
Cc1cc(N(CCCNc2ccnc3cc(Cl)ccc23)Cc2cccs2)nc(Cl)n1 | 51.9%
N#CCCN(NC(=O)OCc1ccccc1)C(=O)OCc1ccccc1 | 106%
CSc1nn(-c2ccccc2)c2ncnc(Oc3ccccc3)c12 | 87.3%
CCCCOc1ccc(NC(=O)Nc2nnc(C)s2)cc1 | 41.4%
O=C1OCC2=C1C(c1cccc(Br)c1)c1cc3c(cc1N2CCO)CCC3 (stereo not drawn) | 12.5%
